KB-3-1 tox: kills parental KB-3-1 adenocarcinoma cells | KB-3-1 viability, CellTiter-Glo ATP luminescence, 72 h | Potency, µM (titrated, usually from 46.1 µM), actives largely listed as cytotoxic | actives 1.4% (n = 400,000) | AID 1347075; further: nearly all actives have a fitted effect of over 60% in size
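Luminescent ATP read-out (CellTiter-Glo) measures survival of drug-naive KB-3-1 cells after 72 h compound exposure at 37 °C. Titration series was screened from lowest to highest concentration, with DMSO vehicle plates as background controls.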
SW480 rerep: induces DNA re-replication in SW480 colon adenocarcinoma cells; SW480 DNA re-replication, Hoechst DNA content imaging, 48 h; Potency, µM (titrated, usually from 46.1 µM), most hits filed as activators; actives 1.8% (n = 340,000); further: nearly all actives have a fitted effect of over 55% in size
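Treated cells incubate 48 hr (37 C, 5% CO2), are stained 40 min with Hoechst, and nuclear fluorescence is enumerated; a rise in nuclei with high DNA signal marks re-replication.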
ASM inhibitor: blocks human secretory acid sphingomyelinase; AID 504937; Potency, µM (doses to about 57.5 µM), most hits filed as inhibitors; placental ASM, HMU-PC fluorogenic substrate, 60 min; actives 0.006% (n = 340,000); P17405
Target sequence (P17405 47-631 limits assumed): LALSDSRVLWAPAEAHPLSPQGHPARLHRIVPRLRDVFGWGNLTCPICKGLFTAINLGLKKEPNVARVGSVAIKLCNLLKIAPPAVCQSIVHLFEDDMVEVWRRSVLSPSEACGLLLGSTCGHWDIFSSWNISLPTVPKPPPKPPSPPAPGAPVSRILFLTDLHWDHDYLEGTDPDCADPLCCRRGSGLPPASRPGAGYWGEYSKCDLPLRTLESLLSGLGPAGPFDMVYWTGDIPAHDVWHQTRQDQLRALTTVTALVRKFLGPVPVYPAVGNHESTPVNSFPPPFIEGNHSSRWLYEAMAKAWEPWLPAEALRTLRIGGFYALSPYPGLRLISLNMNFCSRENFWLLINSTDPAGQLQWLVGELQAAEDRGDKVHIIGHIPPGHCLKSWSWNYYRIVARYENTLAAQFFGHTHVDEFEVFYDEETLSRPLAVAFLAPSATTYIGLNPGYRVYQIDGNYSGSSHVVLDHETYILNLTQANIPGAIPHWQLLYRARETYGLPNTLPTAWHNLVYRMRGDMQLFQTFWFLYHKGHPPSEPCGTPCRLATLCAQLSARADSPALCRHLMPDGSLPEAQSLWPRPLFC
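HMU-PC0 cleavage (9 uM final) by human placental ASM, 60 min at 37 °C following 10 min compound exposure at RT; stopped at pH 10, fluorescence Ex 386/Em 447 nm.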
MCF10A rerep: DNA re-replication induction in MCF 10a cells; actives 2.9% (n = 350,000); MCF 10A DNA re-replication, Hoechst nuclear intensity, 48 h; Potency, µM (titrated, usually from 46.1 µM), hits mostly activators; further: nearly all actives have a fitted effect of over 50% in size
Giardia killer: kills Giardia lamblia; Giardia lamblia trophozoite viability; activity change, % at 7.66 µM, hits read low; actives 0.15% (n = 340,000); in the data active means activity change below about -80%; inconclusive means between about -30% and that limit;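 further: parasites exposed to compound for two days anaerobically before the ATP read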
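Viability, read as ATP luminescence: trophozoites at 100 cells/well, compound added, 48 hrs anaerobic at 37 deg C, then 15-30 min room-temperature development before reading.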
KB-V1 MDR tox: KB-V1 MDR subline cytotoxicity | actives 3.4% (n = 400,000) | KB-V1 MDR cells viability, CellTiter-Glo, 72 h | Potency, µM (titrated, usually from 46.1 µM), actives largely listed as cytotoxic; further: nearly all actives have a fitted effect of over 60% in size
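In this primary screen, KB-V1 cells overexpressing P-gp are incubated with library compounds (lowest to highest concentration) for 72 h at 37 degrees C before a luminescent ATP viability read.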
Of the large screens only hits and unclear results are named; the others gave an inactive call; ! = not active in a repeat. Only some compounds are listed: those with a hit (about 6.9% of all), similar ones and a draw of the others. Unless noted, the call rests on the fitted dose curve; in most records, active means well fitted curve in the direction sought with a large enough effect; inconclusive means small, poorly fitted or top-dose-only effect, or another doubt; inactive means no such curve, though single readings can be large; an effect the other way counts as inactive or inconclusive.

Cc1ccc2c(Cl)c(C(=O)Nc3ccc4c(c3)OCO4)sc2c1	SW480 rerep 20.6µM, MCF10A rerep inconclusive
NC(=NC(=O)c1ccccc1)N1CCN(C(c2ccccc2)c2ccccc2)CC1	KB-V1 MDR tox inconclusive
Cc1ccc2cc(C#N)c(N3CCN(C(=O)c4ccccc4)CC3)nc2c1	SW480 rerep inconclusive, MCF10A rerep 0.58µM
CCC(=O)N1CCN(c2ccccc2NC(=O)Cc2ccc(Cl)cc2)CC1	none
NC(=Nc1nc(-c2ccccn2)cc2ccccc12)c1ccccn1	KB-3-1 tox inconclusive, SW480 rerep inconclusive, MCF10A rerep inconclusive, KB-V1 MDR tox 0.731µM
C=CCn1c(SCC(=O)Nc2ccc(-c3nc4ccc(C)cc4s3)cc2)nnc1-c1ccccc1	SW480 rerep 10.3µM, MCF10A rerep 4.11µM, KB-V1 MDR tox inconclusive
COc1cc(CNCCN2CCOCC2)ccc1OCc1ccc(Cl)cc1	KB-3-1 tox inconclusive, SW480 rerep inconclusive, MCF10A rerep inconclusive
O=C(NCCC1=CCCCC1)C1CCC(CNc2nc(=S)[nH]c3ccccc23)CC1 (centres undefined)	KB-3-1 tox inconclusive, MCF10A rerep 26µM, KB-V1 MDR tox 21µM
CCCCNC(=O)CSc1nc2ccccc2n1S(=O)(=O)c1ccc(Br)cc1	none
O=C(CCOc1cccc(Br)c1)Nc1ccc(F)c(S(=O)(=O)N2CCOCC2)c1	MCF10A rerep inconclusive, KB-V1 MDR tox 23µM
CC(=O)c1c(C)n(-c2ccc(Cl)cc2)c2ccc(OC(=O)COc3ccccc3)cc12	none (no result: SW480 rerep, ASM inhibitor, MCF10A rerep, Giardia killer)
Cc1cc(F)ccc1S(=O)(=O)Nc1ccccc1C(=O)Nc1ccccc1-c1nc2ccccc2[nH]1	KB-3-1 tox inconclusive, SW480 rerep inconclusive, MCF10A rerep 3.66µM, KB-V1 MDR tox 18.4µM
CCC(c1nnc(SCC(=O)Nc2ccc(C(N)=O)cc2)n1Cc1ccccc1)N(C)C (centres undefined)	none (no result: KB-3-1 tox, KB-V1 MDR tox)
O=C(C[n+]1cc(-c2ccccc2)n2c1CCC2)N1c2ccccc2Sc2ccccc21	KB-3-1 tox 6.5µM, MCF10A rerep inconclusive
COc1ccccc1N1CCN(S(=O)(=O)c2ccc3nc(-c4ccccc4)[nH]c3c2)CC1	MCF10A rerep 25.9µM!, KB-V1 MDR tox inconclusive
CCOC(=O)C(C)NC(=O)c1c2c(nc3ccccc13)C(=O)N(C1CCCCC1)C2 (centres undefined)	none (no result: SW480 rerep, ASM inhibitor, MCF10A rerep, Giardia killer)
O=C(CN1CCC(n2nnc3cc(F)ccc32)CC1)NC1CCCCC1	KB-V1 MDR tox 21µM
CCN(CC)CCC(=O)N1c2ccccc2Sc2ccc(NC(=O)OC)cc21	SW480 rerep inconclusive, MCF10A rerep 23µM
CC(=O)c1ccccc1NC(=O)CSc1nc2ccccc2c(=O)n1CCCN1CCOCC1	none
CCSc1nc2n(n1)C(c1cccc(F)c1)C1=C(CCCC1=O)N2 (centres undefined)	KB-V1 MDR tox 13µM
O=C(NCc1cccnc1)c1cc(Sc2cccc(Cl)c2)nc2ccccc12	KB-3-1 tox inconclusive, MCF10A rerep inconclusive, KB-V1 MDR tox 16µM
COc1ccc(S(=O)(=O)N2CCCCCC2)cc1C(=O)NCc1cccs1	KB-V1 MDR tox 8.2µM
Cc1ccc(-n2cc(C(=O)OCc3ccc(F)c(F)c3)c3ccccc3c2=O)cc1	none (no result: SW480 rerep, ASM inhibitor, MCF10A rerep, Giardia killer)
C=C1C(=O)[C@@]23[C@H](O)C[C@@H]4C(C)(C)CC[C@H](O)[C@@]4(C)[C@@H]2CC[C@@H]1[C@H]3O	SW480 rerep inconclusive, MCF10A rerep 0.517µM
Cc1ccc2[nH]cc(/C=C/c3cc[n+](C)cc3)c2c1	KB-3-1 tox 0.92µM, SW480 rerep 8.2µM, MCF10A rerep inconclusive
COc1cccc(COC(=O)c2ccc(S(=O)(=O)N3CCC(C)CC3)cc2)c1OC	MCF10A rerep inconclusive
Cc1ccc(Nc2ccc3nonc3c2[N+](=O)[O-])cc1	none
Nc1ccc2c(c1)C(=O)N(c1ccc3ccccc3c1)C2=O	none (no result: SW480 rerep, ASM inhibitor, MCF10A rerep)
COc1cc(C2C3=C(CCCC3=O)Nc3[nH]n(-c4ccccc4)c(=O)c32)ccc1OC(C)=O (centres undefined)	SW480 rerep 21µM, MCF10A rerep 7.3µM
Cc1ccc(Cl)cc1NC(=O)c1cc(CN2CCCC2)on1	none (no result: SW480 rerep, ASM inhibitor, MCF10A rerep, Giardia killer)
Cc1sc2ccccc2[n+]1Cc1ccccc1	none (no result: SW480 rerep, ASM inhibitor, MCF10A rerep, Giardia killer)
NC(=O)c1ccccc1NC(=O)c1ccc(-c2ccc(Br)cc2)o1	none (no result: SW480 rerep, ASM inhibitor, MCF10A rerep, Giardia killer)
COc1ccc(C)cc1Nc1n[n+](-c2ccccc2)c(-c2c(OC)ccc3ccccc23)s1	KB-3-1 tox 18µM, MCF10A rerep inconclusive, KB-V1 MDR tox inconclusive
COCCNC(=O)[C@H](CSCc1ccccc1)N1Cc2ccccc2C1=O	KB-V1 MDR tox 9.2µM
O=C(NCCOc1ccccc1)c1ccc2n[nH]nc2c1	SW480 rerep 4.61µM, KB-V1 MDR tox inconclusive
CCCCn1c(SCc2nc(N)nc(N3CCCCC3)n2)nc2c1c(=O)n(C)c(=O)n2C	SW480 rerep inconclusive, KB-V1 MDR tox 8.2µM
CC(=O)NC(c1ccccc1)c1cc([N+](=O)[O-])c2cccnc2c1O (centres undefined)	KB-3-1 tox inconclusive, MCF10A rerep inconclusive, KB-V1 MDR tox inconclusive
CCOC(=O)N1CCN(Cc2nc(-c3ccc(OC)cc3)no2)CC1	KB-V1 MDR tox 8.2µM
COc1ccc2nc(N3CCC(C)CC3)c(C#N)cc2c1	SW480 rerep 21µM, MCF10A rerep 5.8µM
CCCN(C)C[C@@H]1OCCCC[C@@H](C)Oc2ccc(NC(=O)c3ccccc3)cc2C(=O)N([C@H](C)CO)C[C@@H]1C	KB-3-1 tox 4.61µM (no result: SW480 rerep, ASM inhibitor, MCF10A rerep, Giardia killer)
CSCCC(NS(=O)(=O)c1ccc(Cl)cc1)C(=O)OCC(=O)c1c(C)[nH]c2ccccc12 (centres undefined)	KB-3-1 tox inconclusive, MCF10A rerep 11.6µM, KB-V1 MDR tox 14.6µM
COc1ccc(NC(=O)CSc2nc3c(c(=O)[nH]2)CCC3)cc1	none (no result: SW480 rerep, ASM inhibitor, MCF10A rerep, Giardia killer)
CC1=C(C(=O)OCc2ccccc2)N2C(=O)[C@@H](NC(=O)OCc3ccccc3)[C@H]2SC1	KB-V1 MDR tox inconclusive (no result: SW480 rerep, ASM inhibitor, MCF10A rerep, Giardia killer)
O=C1C2C(c3ccccc3)C=CC(c3ccccc3)C2C(=O)N1CCO (centres undefined)	none
COc1cccc(CCn2c(N)cc(=O)[nH]c2=S)c1OC	none (no result: KB-3-1 tox, SW480 rerep, ASM inhibitor, MCF10A rerep, KB-V1 MDR tox)
Nc1nc(N)c2c(OCC3CCN(Cc4ccccc4F)CC3)cccc2n1	KB-V1 MDR tox inconclusive (no result: SW480 rerep, ASM inhibitor, MCF10A rerep, Giardia killer)
O=Cc1ccccc1OCc1ccc2c(c1)OCO2	KB-3-1 tox inconclusive, SW480 rerep 18.4µM, MCF10A rerep inconclusive
